SMILES strings stand for the structures. Compounds without any hit were thinned out: in the full panel of roughly 83,000, 20% have a hit.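 Activity criterion: percent growth below 10, measured after cells in 96-well plates were exposed to a single compound concentration for 48 hours.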 Unmarked numbers belong to inactive results. The source made the active and inactive calls.

Assay in all cases: NCI-60 one-dose screen, 48 h (100 = growth as untreated, 0 = no growth, -100 = all killed)
Common to all, as to conditions: 10 µM unless noted

Test [1] concerns HCT-15 colon.
Test [2] deals with HT29 colon.
Test [3] has as its system SNB-75 CNS.
Test [4] relates to SNB-19 CNS.
Test [5] deals with PC-3 prostate.
Test [6] concerns SK-MEL-5 melanoma.
Test [7] has as its system UACC-62 melanoma.
The subject of test [8] is LOX IMVI melanoma.
In test [9] the test system is SK-MEL-28 melanoma.

As for `N#C/C(=C\c1ccc(-c2ccc(Cl)c(Cl)c2)o1)c1nc(-c2ccco2)cs1`, the growth is 34.6% in [1]; 88% in [2]; 70.7% in test [3]; 100% in test [4]; 95.8% in test [5]; 70.5% in test [6]. In addition, the growth in test [7] was 78.3%; in test [8], 93.9%; in test [9], 114%.
As to `COc1ccc(-c2cc(NC(=O)Nc3ccc4ncsc4c3)no2)cc1`, the growth in [1] was 96.5%; in test [2] it was 97.2%; in test [3], 60.2%; in test [4] it was 92.9%; in [5], 92.6%; in test [6], 99.5%. Besides, the growth in [7] was 95.9%; in [8], 102%; in test [9] it was 108%.
On to `Cc1nc(/N=C(\N)NC(=O)Nc2cccc([N+](=O)[O-])c2)sc1C`, for which the growth in [1] was 30.1%; in [2], 42.8%; in [3] it was 58.3%; in [4] it was 90.1%; in test [5] it was 77.1%; in test [6] it was 91.1%. For the same molecule, the growth in [7] is 63.1%; in [8], 71.7%; in [9] it was 80.5%.
Turning to `CSc1nc(NCCO)c(C#N)c(-c2cccc([N+](=O)[O-])c2)n1`, the growth in test [1] is 98.7%; in [2] it was 112%; in test [3] it was 72.8%; in [4], 90.7%; in test [5] it was 94.7%; in test [6] it was 97.2%. For the same molecule, the growth in [7] was 87%; in test [8], 91.6%; in test [9], 112%.
As for `O=C(N=Nc1c(O)[nH]c2ccccc12)c1cc(-c2ccccc2)on1`, the growth was 102% in test [1]; 104% in test [2]; 53.7% in [3]; 100% in [4]; 101% in test [5]; 100% in test [6]. Also, the figures for the growth in test [7], in [8] and in test [9] were 99.6%, 95.9% and 108%, respectively.
`C=CC(=O)Nc1cccc(-c2nc(SC)nc(NCc3ccccc3)c2C#N)c1`: the growth in test [1] was 58.4%; in test [2], 62.2%; in [3] it was 19.6%; in test [4], 54.8%; in test [5], 74.8%; in [6], 74%. Besides, the growth is 61% in test [7], 65.8% in test [8] and 82.4% in test [9].
For the molecule `COc1cc2nc(N3CCCC3)nc(NCC3CCCCC3)c2cc1OC`, the growth is -70.9% (active) in test [1]; -24.8% (active) in [2]; 93.4% in test [3]; 82.9% in test [4]; 25.1% in test [5]; -97.7% (active) in test [6]. Further, the growth in [7] was 87%; in [8] it was -92.8% (active); in test [9], -86.4% (active).
In the case of `CC1(C)CC[C@]2(C(=O)Nc3ccccn3)CC[C@]3(C)C(=CC[C@@H]4[C@@]5(C)C/C(=C/c6cccnc6)C(=O)C(C)(C)[C@@H]5CC[C@]43C)[C@H]2C1`, the growth in [1] is 18.9%; in test [2] it was 25.1%; in test [3] it was 45.2%; in test [4], 63.8%; in [5], 19.9%; in [6], -14.8% (active). For the same molecule, the growth in test [7] was 34.1%; in test [8] it was 14.9%; in test [9], 48.2%.
With `CC(C)(O)c1cn(CCCCN2C(=O)C(=O)c3ccccc32)nn1`, the growth in [1] is 101%; in test [2], 107%; in test [3] it was 68%; in test [4] it was 95.9%; in [5], 96.3%; in [6], 99.7%. The growth is 98.1% in test [7], 91.6% in test [8] and 113% in test [9].
As to `CC(=O)O[C@H]1CC[C@]2(C)[C@H]3CC=C4[C@@H]5CC(C)(C)CC[C@]5(C(=O)NCCNCCN)CC[C@@]4(C)[C@]3(C)CC[C@H]2C1(C)C`, the growth is -89.3% (active) in test [1]; -92.8% (active) in [2]; 88% in [3]; 2.09% (active) in test [4]; -44.3% (active) in [5]; 71.4% in test [6]. Further, the growth is -21.2% (active) in [7], -100% (active) in test [8] and -85.6% (active) in test [9].
Consider `COc1cccc(-c2nc3sccn3c2-c2ccnc(NCCCNS(=O)(=O)c3c(Cl)cccc3Cl)c2)c1`, for which the growth in test [1] is 37.7%; in test [2], 48.4%; in [3], 73%; in test [4], 78.7%; in test [5], 35.1%; in [6], 22.8%. The growth was 25.7% in [7], 54.1% in test [8] and 90.1% in [9].
Take `O=C(N=Nc1c(O)[nH]c2ccc(Br)cc12)c1cc(-c2ccccc2)on1`: the growth in [1] is 103%; in test [2], 97%; in test [3], 58.4%; in test [4], 102%; in test [5], 100%; in test [6] it was 99.9%. Also, the values for the growth in test [7], in test [8] and in [9] were 103%, 94.8% and 106%, respectively.
As for `C=CC(=O)Nc1cccc(Nc2nc(SC)nc(-c3cccc([N+](=O)[O-])c3)c2C#N)c1`, the growth in test [1] is 52.2%; in test [2], 33.7%; in test [3], 23.2%; in test [4], 79.5%; in test [5], 37.5%; in test [6], 55.2%. The growth in test [7] was 65.7%; in test [8], 46.1%; in test [9], 25.3%.

These data come from PubChem BioAssay (NCI).
